An excerpt weighted towards active compounds, which were near 4.7% of everything screened.
TRHR enhancer-1: qHTS for Small Molecule Agonists and Allosteric Enhancers of Human TRH Receptor: Primary Screen for Enhancers. Thyrotropin-releasing hormone receptor (Homo sapiens), P34981. TRHR cells, fluo-8 calcium fluorescence, EC20 TRH enhancement. enhancement, % at 2 µM. 360,000 compounds, 0.66% hits; in the data active means enhancement above about 30%; further: 0% is about no effect
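Enhancer read-out: after compound pinning and an initial kinetic agonist-mode read, an EC20 of TRH (10 nM final) was injected and fluo-8 calcium signal (Ex 480/Em 530) followed at 1 s/cycle for 100 cycles in TRHR-expressing cells.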
D1 agonist: Allosteric Agonists of the Human D1 Dopamine Receptor: qHTS | 360,000 compounds, 1% hits | activation, % at 2 µM | HEK293 T-REx D1 cells, calcium flux, agonist mode | AID 504660, 2011; in the data active means activation above about 30%; further: 0% is about no effect
Target sequence (P21728 whole entry, looked up): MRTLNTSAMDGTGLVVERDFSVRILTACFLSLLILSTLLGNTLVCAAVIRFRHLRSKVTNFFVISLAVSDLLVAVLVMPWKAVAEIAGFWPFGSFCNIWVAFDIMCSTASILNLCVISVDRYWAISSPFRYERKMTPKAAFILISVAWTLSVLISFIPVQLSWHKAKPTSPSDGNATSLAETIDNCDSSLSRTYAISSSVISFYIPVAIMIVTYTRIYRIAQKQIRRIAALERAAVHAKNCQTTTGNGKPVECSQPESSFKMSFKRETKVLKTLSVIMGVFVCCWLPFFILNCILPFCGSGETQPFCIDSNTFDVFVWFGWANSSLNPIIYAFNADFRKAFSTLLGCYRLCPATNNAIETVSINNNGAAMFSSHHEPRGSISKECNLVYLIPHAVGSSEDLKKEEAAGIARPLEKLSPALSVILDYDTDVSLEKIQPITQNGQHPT
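Tetracycline-induced HEK293 TREx D1 cells, force-coupled to calcium signalling, were dye-loaded with a no-wash calcium kit. Compound was pin-added after a 10 s baseline. Fluorescence was read kinetically at 1 cycle/s for 180 s, with calcium rises flagged as agonism.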
TRHR agonist-1: qHTS for Small Molecule Agonists and Allosteric Enhancers of Human TRH Receptor: Primary Screen for Agonists; Thyrotropin-releasing hormone receptor (Homo sapiens), P34981; TRHR cells, calcium flux fluo-8, FDSS agonist mode; activation, % at 2 µM; 360,000 compounds, 0.18% hits; AID 493084, 2011; in the data active means activation above about 30%; further: 0% is about no effect
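TRHR-expressing cells loaded with fluo-8 calcium dye; 23 nL library compound pin-transferred, kinetic FDSS fluorescence (Ex 480/Em 530) recorded about 180 s for agonist-induced calcium release, before a 10 nM TRH EC20 addition for potentiator mode.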
D1 antagonist: Antagonist of Human D 1 Dopamine Receptor: qHTS | HEK293 TREx D1 cells, calcium flux, dopamine EC80; hits give low values | activity change, negative = inhibition, % at 10 µM | 360,000 compounds, 3.2% hits; in the data active means activity change below about -30%; further: on the % scale 0 is the no-effect control and ±100 the full control effect
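Allosteric or orthosteric antagonism assessed as attenuation of the calcium response to EC80 dopamine, added 180 s after compound, in induced HEK293 Trex D1 cells loaded with no-wash calcium dye.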
D1 PAM: Potentiators of Human D1 Dopamine Receptor: qHTS; 360,000 compounds, 0.036% hits; potentiation, % at 10 µM; AID 504651, 2011; HEK293 TREx D1 cells, calcium flux, dopamine EC20 potentiation; in the data active means potentiation above about 30%; further: 0% is about no effect
TRHR enhancer-2: qHTS for Small Molecule Agonists and Allosteric Enhancers of Human TRH Receptor: Confirmation Screen for Enhancers | 970 tested, under 10 active | activity change, negative = inhibition, % at 46.1 µM | TRH receptor cell assay, enhancer confirmation qHTS | shares compounds with TRHR enhancer-1;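 further: compound effect scored on response to added TRH at EC20 of 10 nM; 0% is about no effect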
TRHR agonist-2: qHTS for Small Molecule Agonists and Allosteric Enhancers of Human TRH Receptor: Confirmation Screen for Agonists; shares compounds with TRHR enhancer-1; TRHR-expressing cells, agonist activation read-out; Potency, µM (series often up to 46.1 µM), inactives show at the top dose activation, actives largely listed as activators; 970 compounds, 8% hits; AID 493078, 2011; further: potency means the concentration at half of the fitted maximal effect; 0% is about no effect; nearly all actives have a fitted effect of over 75% in size
* marks the source's active call; other numbers are inactive results; ? = inconclusive; / = no result shown. Unless noted, the call rests on the fitted dose curve; in most records, active means well fitted curve in the direction sought with a large enough effect; inconclusive means small, poorly fitted or top-dose-only effect, or another doubt; inactive means no such curve, though single readings can be large; an effect the other way counts as inactive or inconclusive.

SMILES	TRHR enhancer-1	D1 agonist	TRHR agonist-1	D1 antagonist	D1 PAM	TRHR enhancer-2	TRHR agonist-2
COc1cc(CNC(C)C23CC4CC(CC(C4)C2)C3)ccc1OCC(=O)NC(C)(C)C (stereo not drawn)	-16	37*	43*	2	0	-2	?
CCOC(=O)c1cc(OC(=O)c2ccccc2F)n(-c2ccccc2)n1	7	1	0	0	0	/	/
COC(=O)c1cc2sccc2n1CC(=O)Nc1cccc(SC)c1	45*	6	0	-5	-7	1	4%
CC(=O)Nc1ccccc1-c1nn[nH]n1	11	2	44*	1	9	-6	-1%
C/C=C(\C)CN1CCC(Oc2cc(C(=O)NC3CC3)ccc2OC)CC1	4	2	1	-3	-19	/	/
CCOc1ccc(CCNC(=O)c2nn(C)c3c2CSc2ccccc2-3)cc1	3	2	0	-3	-1	/	/
O=C(CCCc1ccccc1)NCCC1=CCCCC1	0	0	-2	-10	-4	/	/
COc1ccccc1NC(=O)C1=C(C)Nc2c(C(=O)Nc3ccc(F)cc3)cnn2C1c1ccc(Cl)cc1 (stereo not drawn)	3	7	1	-15	-4	/	/
COc1cc(-c2noc(-c3cc(C(C)C)[nH]n3)n2)cc(OC)c1OC	0	1	0	0	2	/	/
COc1ccc(C2C(=O)N(C3CCCCC3)CC(=O)N2CCc2ccc(C)cc2)cc1OC (stereo not drawn)	-7	-3	-1	21	-1	/	/
CCCCCCc1cc2cc(C(=O)Nc3ccccc3)c(=O)oc2cc1O	-10	7	30*	-8	-6	5	1%
NS(=O)(=O)c1ccc(NC(=O)CN2CCc3ccccc32)cc1	56*	2	0	-7	1	-1	-1%
COCCOc1cc2ncnc(N3CCC(C(=O)O)CC3)c2cc1OCCOC	43*	2	-2	3	6	3	-1%
CS(=O)(=O)N1CCN(c2ccc(NC(=S)NC(=O)c3cccs3)cc2)CC1	44*	6	-1	2	-8	-5	0%
O=C(NCc1cccc(CNC(=O)C(=O)NCC2CCCO2)c1)C(=O)NCC1CCCO1 (stereo not drawn)	42*	1	1	-5	-4	1	-1%
CCOC(=O)c1c(C)n(-c2ccc(OC)cc2)c2ccc(O)c(CN(C)C)c12	-8	14	3	5	0	/	/
COc1ccc(C(=O)NCCc2nnc3ccc(SCC(=O)NCc4ccccc4)nn23)cc1	64*	1	-1	4	-8	-6	-1%
CCC(C(=O)NC1CCC(C)CC1)n1nc(C)c2sc3ccccc3c2c1=O (stereo not drawn)	5	1	0	17	0	/	/
CCOC(=O)c1ccc(N2CCN(c3cc(C)ccc3C)CC2)c(NC(=O)Nc2ccc(Cl)cc2)c1	1	-3	0	-3	0	/	/
Cc1ccc(Cn2c(CO)cnc2SCC(=O)Nc2ccc(C)c(Cl)c2)cc1	-3	25	-2	-7	-4	/	/
COc1cccc(N2CC(C(=O)Nc3ccc(F)cc3)CC2=O)c1 (stereo not drawn)	7	10	2	3	-4	/	/
Cc1nc2ccc([N+](=O)[O-])cc2c(=O)n1Cc1cccc(Br)c1	-18	-4	1	6	-2	/	/
Cc1cc(Cl)ccc1Oc1ncnc2oc(-c3ccccc3)cc12	1	3	0	2	0	/	/
COc1ccccc1CNS(=O)(=O)c1cc(Br)cc2c1N(C(=O)C1CC1)CC2	0	1	0	8	3	/	/
COc1ccc(N2CCN(C(=O)Nc3cn(CC(C)C)c(=O)c4ccccc34)CC2)cc1	-6	1	-1	3	-2	/	/
SMILES	TRHR enhancer-1	D1 agonist	TRHR agonist-1	D1 antagonist	D1 PAM	TRHR enhancer-2	TRHR agonist-2
Cc1ccc(C)c(N2CCN(C(=S)Nc3ccc4nc(N5CCOCC5)cc(C)c4c3)CC2)c1	2	11	-1	4	1	/	/
COc1ccc(CCNc2oc(-c3ccccc3OC)nc2C#N)cc1OC	43*	3	1	13	4	?	0%
CCCCOc1ccc(C(=O)NCC(=O)N2CC(C)CC(C)C2)cc1 (stereo not drawn)	-3	4	40*	-3	/	-7	5%
Cc1csc2nc(CCNS(=O)(=O)c3ccc(F)cc3)cn12	-4	1	0	21	-4	/	/
Cc1cc(=O)n(Cc2cccc(F)c2)c2c1c(C)nn2-c1cccc(F)c1	2	15	0	1	-2	/	/
CC(C)(C)c1ccc(-c2csc(NNC3=NCCCCC3)n2)cc1	55*	0	0	/	1	7	6%
CNCCOc1ccccc1-c1ccccc1	-2	1	-1	-1	-3	/	/
CCOC(=O)c1ccc2oc(=O)n(Cc3ccccc3)c2c1	12	3	-1	0	0	/	/
COc1cc(C(=O)N/N=C/c2ccc(OC(=O)c3ccccc3Cl)cc2)ccc1O	53*	0	0	-8	-2	6	6%
N#Cc1cc(-c2ccccc2)nc(NN)n1	48*	3	0	-12	-3	-16	-1%
COc1ccc2c(c1)CCc1c(C(=O)Nc3c(C)nn(Cc4ccc(C)cc4)c3C)noc1-2	20	14	-2	-18	0	/	/
O=C(Nc1cccc(S(=O)(=O)N2CCCC2)c1)c1cccc(S(=O)(=O)N2CCOCC2)c1	-5	1	29	-1	-2	4	2%
CCN(CC)C(=O)c1sc2nc(-c3cccs3)cc(-c3ccc(Cl)cc3)c2c1N	0	55*	28	-21	12	-2	18µM*
Cc1ccc(S(=O)(=O)NC(C)c2ccccc2)cc1[N+](=O)[O-] (stereo not drawn)	58*	1	0	1	1	2	0%
O=C(O)c1cccc(-c2ccc(/C=c3/sc4nc5ccccc5n4c3=O)o2)c1	-5	39*	30	-18	-10	-7	?
CC1(C)Cc2c(sc(NC(=O)c3ccc4ncsc4c3)c2C(N)=O)C(C)(C)N1	44*	2	0	1	0	9	0%
CC(=O)c1ccc(NC(=O)C2CCN(c3nnc(C)c4c(C)n(-c5ccccc5)nc34)CC2)cc1	-7	3	0	1	-2	/	/
CC(=O)c1cc(NC(=O)c2ccc(C)cc2)c(=O)oc1/C=C/N(C)C	-1	34*	29	15	0	4	21µM*
O=C1CCc2cc(S(=O)(=O)N3CCCCC3)cc3c2N1CC3	8	0	0	-20	3	/	/

Source: PubChem BioAssay (National Center for Advancing Translational Sciences (NCATS))
